# Experimental data from PubChem BioAssay (EPA / NIEHS).
# Records with an inconclusive call do not appear. Active and inactive are the calls of the source. The calls were made as follows: active = hit-call score of the fitted dose curve at least 0.9, where 1 is the maximum; inconclusive = response in the unintended direction; inactive = score below 0.9.
# Experiments:
# [1] = target: bovine Dopamine Receptor (DR), Non-selective Binding, DRD1 (gene 281125) (UniProt Q95136); assay: NVS_GPCR_bDR_NonSelective: NovaScreen (NVS) G Protein-Coupled Receptor Assay for bovine Dopamine Receptor (DR), Non-selective Binding (AID 2283241)
# Sequence of bovine Dopamine Receptor (DR), Non-selective Binding, DRD1 (gene 281125) (Q95136 whole entry, looked up): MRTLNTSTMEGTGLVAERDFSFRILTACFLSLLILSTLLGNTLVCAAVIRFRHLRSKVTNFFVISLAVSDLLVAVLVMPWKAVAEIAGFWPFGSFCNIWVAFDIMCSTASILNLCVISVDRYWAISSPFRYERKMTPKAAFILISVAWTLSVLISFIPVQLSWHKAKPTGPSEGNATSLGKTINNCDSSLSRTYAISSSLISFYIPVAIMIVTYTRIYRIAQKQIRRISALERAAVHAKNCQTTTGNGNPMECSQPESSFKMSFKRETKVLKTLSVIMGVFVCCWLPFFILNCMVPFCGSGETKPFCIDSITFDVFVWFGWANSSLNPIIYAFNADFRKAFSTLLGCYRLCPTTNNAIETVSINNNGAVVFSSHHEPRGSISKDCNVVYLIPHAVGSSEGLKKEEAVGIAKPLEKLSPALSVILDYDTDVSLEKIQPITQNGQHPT
# Outline: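 Bovine striatal membranes; radioligand displacement read by filtration and scintillation counting 1 h after dosing, loss of signal vs DMSO. Screened in duplicate at 25 uM, then concentration-response for hits.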
# [2] = target: human Serotonin, 5-Hydroxytryptamine Receptor 2A (5HT2A), HTR2A (gene 3356) (UniProt P28223); assay: NVS_GPCR_h5HT2A: NovaScreen (NVS) G Protein-Coupled Receptor Assay for human Serotonin, 5-Hydroxytryptamine Receptor 2A (5HT2A) (AID 2283249)
# Sequence of human Serotonin, 5-Hydroxytryptamine Receptor 2A (5HT2A), HTR2A (gene 3356) (P28223 whole entry, looked up): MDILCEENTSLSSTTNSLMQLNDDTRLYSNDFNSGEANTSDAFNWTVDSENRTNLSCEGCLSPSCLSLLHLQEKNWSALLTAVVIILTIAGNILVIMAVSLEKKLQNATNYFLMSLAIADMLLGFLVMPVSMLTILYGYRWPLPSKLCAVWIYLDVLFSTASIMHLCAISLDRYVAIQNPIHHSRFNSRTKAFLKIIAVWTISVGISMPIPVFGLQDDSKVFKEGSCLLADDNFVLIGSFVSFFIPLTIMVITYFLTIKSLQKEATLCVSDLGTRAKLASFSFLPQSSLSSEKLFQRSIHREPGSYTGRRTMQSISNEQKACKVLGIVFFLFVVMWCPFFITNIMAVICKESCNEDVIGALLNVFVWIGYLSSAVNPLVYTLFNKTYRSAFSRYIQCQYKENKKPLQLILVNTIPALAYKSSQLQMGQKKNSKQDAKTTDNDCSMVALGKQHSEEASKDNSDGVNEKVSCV
# Outline: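 Human cortex membranes, cell-free radioligand binding; filter-based scintillation read 1.5 h after dosing. Duplicate screen at 25 uM first; displacement of specific binding (loss of signal) versus DMSO.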
# [3] = system: guinea pig Muscarinic, Peripheral (Mperiperal) Receptor, Non-selective Binding, gene 100379235; assay: NVS_GPCR_gMPeripheral_NonSelective: NovaScreen (NVS) G Protein-Coupled Receptor Assay for guinea pig Muscarinic, Peripheral (Mperiperal) Receptor, Non-selective Binding (AID 2283250)
# Outline: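 Guinea pig bladder membranes, radioligand binding read 1 h after dosing by filter scintillation counting; loss of signal vs DMSO. Primary duplicate screen at 25 uM, then concentration-response up to 50 uM.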
# [4] = target: human Serotonin, 5-Hydroxytryptamine Receptor 7 (5HT7), HTR7 (gene 3363) (UniProt P34969); assay: NVS_GPCR_h5HT7: NovaScreen (NVS) G Protein-Coupled Receptor Assay for human Serotonin, 5-Hydroxytryptamine Receptor 7 (5HT7) (AID 2283255);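 also: hits reduce specific radioligand binding relative to DMSO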
# Outline: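 Radioligand displacement on membranes from CHO cells expressing human 5HT7, 1 h incubation, filter-based scintillation counting. Primary screen used a single 25 uM concentration in duplicate; actives were followed up in concentration series.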
# [5] = target: human Adrenergic, Beta 3 Receptor (Adrb3), ADRB3 (gene 155) (UniProt P13945); assay: NVS_GPCR_hAdrb3: NovaScreen (NVS) G Protein-Coupled Receptor Assay for human Adrenergic, Beta 3 Receptor (Adrb3) (AID 2283262)
# Sequence of human Adrenergic, Beta 3 Receptor (Adrb3), ADRB3 (gene 155) (P13945 whole entry, looked up): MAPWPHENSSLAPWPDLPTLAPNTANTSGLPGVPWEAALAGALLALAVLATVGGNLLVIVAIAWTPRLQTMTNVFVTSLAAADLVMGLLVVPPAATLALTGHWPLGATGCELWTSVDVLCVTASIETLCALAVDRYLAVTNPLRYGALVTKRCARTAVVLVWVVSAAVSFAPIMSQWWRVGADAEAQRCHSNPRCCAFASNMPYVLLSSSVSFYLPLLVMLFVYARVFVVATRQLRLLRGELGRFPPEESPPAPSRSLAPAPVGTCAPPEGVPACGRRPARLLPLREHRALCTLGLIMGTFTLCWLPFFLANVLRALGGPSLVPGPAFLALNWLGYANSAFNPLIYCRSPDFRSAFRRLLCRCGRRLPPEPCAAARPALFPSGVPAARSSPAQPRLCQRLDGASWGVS
# Outline: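 Membranes from SK-N-MC cells pretreated with isoproterenol and 8-bromo-cAMP were used in a radioligand competitive displacement binding assay. Binding was read by filter-based scintillation counting 1 hour after dosing. Primary screening was in duplicate at 25 uM, with concentration series in follow-up.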
# [6] = system: bovine Histamine 1 Receptor (H1), gene 281231; assay: NVS_GPCR_bH1: NovaScreen (NVS) G Protein-Coupled Receptor Assay for bovine Histamine 1 Receptor (H1) (AID 2283246)
# Outline: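 Radioligand displacement on bovine cerebellar membranes, 1 h after dosing, filter-based scintillation read-out; loss of signal vs DMSO. Duplicate single-concentration screen at 25 uM, then concentration-response up to 50 uM for hits.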
# [7] = target: human Serotonin, 5-Hydroxytryptamine Receptor 5A (5HT5A), HTR5A (gene 3361) (UniProt P47898); assay: NVS_GPCR_h5HT5A: NovaScreen (NVS) G Protein-Coupled Receptor Assay for human Serotonin, 5-Hydroxytryptamine Receptor 5A (5HT5A) (AID 2283251)
# Sequence of human Serotonin, 5-Hydroxytryptamine Receptor 5A (5HT5A), HTR5A (gene 3361) (P47898 whole entry, looked up): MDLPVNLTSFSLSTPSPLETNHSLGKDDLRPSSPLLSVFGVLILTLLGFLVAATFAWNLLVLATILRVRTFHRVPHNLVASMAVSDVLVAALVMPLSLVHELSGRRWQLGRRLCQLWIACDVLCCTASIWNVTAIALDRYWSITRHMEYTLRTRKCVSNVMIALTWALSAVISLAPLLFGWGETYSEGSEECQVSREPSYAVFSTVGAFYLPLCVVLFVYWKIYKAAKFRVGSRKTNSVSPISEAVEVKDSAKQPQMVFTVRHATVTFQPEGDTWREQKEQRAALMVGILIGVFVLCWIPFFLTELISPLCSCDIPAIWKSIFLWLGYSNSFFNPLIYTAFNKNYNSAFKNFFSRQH
# Outline: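 Cell-free radioligand displacement binding on HEK293-derived membrane protein, 1 h incubation, filter-based scintillation counting. Primary screen in duplicate at 25 uM, actives followed in concentration series; loss of signal fitted versus DMSO.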
# [8] = target: human Adrenergic, Alpha 2A Receptor (Adra2A), ADRA2A (gene 150) (UniProt P08913); assay: NVS_GPCR_hAdra2A: NovaScreen (NVS) G Protein-Coupled Receptor Assay for human Adrenergic, Alpha 2A Receptor (Adra2A) (AID 2283257)
# Sequence of human Adrenergic, Alpha 2A Receptor (Adra2A), ADRA2A (gene 150) (P08913 whole entry, looked up): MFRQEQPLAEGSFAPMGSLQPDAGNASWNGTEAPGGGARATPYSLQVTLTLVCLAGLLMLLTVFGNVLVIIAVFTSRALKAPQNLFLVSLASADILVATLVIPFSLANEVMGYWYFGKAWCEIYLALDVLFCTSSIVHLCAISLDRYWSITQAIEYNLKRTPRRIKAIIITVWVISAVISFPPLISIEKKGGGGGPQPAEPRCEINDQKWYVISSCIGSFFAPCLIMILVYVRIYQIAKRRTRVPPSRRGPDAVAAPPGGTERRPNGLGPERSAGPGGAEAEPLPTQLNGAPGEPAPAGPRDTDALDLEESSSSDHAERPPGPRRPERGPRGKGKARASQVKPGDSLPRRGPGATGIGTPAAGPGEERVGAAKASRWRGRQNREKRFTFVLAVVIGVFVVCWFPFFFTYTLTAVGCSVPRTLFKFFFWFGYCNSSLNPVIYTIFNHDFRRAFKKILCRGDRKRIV
# Outline: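 Radioligand filter-binding was run on HT29-derived membranes, cell-free, read by scintillation counting 1 h after dosing. Primary screening was in duplicate at 25 uM, with concentration series in follow-up. Loss of signal versus DMSO indicates displacement.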
# [9] = target: human Adrenergic, Beta 1 Receptor (Adrb1), ADRB1 (gene 153) (UniProt P08588); assay: NVS_GPCR_hAdrb1: NovaScreen (NVS) G Protein-Coupled Receptor Assay for human Adrenergic, Beta 1 Receptor (Adrb1) (AID 2283258)
# Outline: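 Cell-free radioligand displacement on receptor from human neuroepithelioma cells; 2 h after dosing, filter-based scintillation counting. Primary screen in duplicate at 25 uM, actives retested in concentration series; loss of signal vs DMSO baseline.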
# [10] = target: Beta-2 adrenergic receptor (Homo sapiens) (UniProt P07550); assay: NVS_GPCR_hAdrb2: NovaScreen (NVS) G Protein-Coupled Receptor Assay for human Adrenergic, Beta 2 Receptor (Adrb2) (AID 2283261)
# Sequence of Beta-2 adrenergic receptor (Homo sapiens) (P07550 whole entry, looked up): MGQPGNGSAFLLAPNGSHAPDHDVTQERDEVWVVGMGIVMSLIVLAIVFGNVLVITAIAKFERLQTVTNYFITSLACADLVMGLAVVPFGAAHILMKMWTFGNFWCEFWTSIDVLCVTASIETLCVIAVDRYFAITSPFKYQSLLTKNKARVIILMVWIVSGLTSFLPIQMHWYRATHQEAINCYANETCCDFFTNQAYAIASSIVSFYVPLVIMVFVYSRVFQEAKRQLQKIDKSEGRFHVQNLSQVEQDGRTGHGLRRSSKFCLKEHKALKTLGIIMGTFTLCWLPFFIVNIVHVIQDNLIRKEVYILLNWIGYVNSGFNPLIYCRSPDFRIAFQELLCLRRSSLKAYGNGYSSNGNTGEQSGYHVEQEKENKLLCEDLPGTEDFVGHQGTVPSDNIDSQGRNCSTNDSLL
# Outline: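 Filter-based radioligand binding using receptor prepared from CHO cells, 1 h incubation, scintillation counting. Primary screen in duplicate at 25 uM, actives retested in concentration series; loss of binding relative to DMSO.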
# [11] = target: Adenosine receptor A1 (Bos taurus) (UniProt P28190); assay: NVS_GPCR_bAdoR_NonSelective: NovaScreen (NVS) G Protein-Coupled Receptor Assay for bovine Adenosine Receptor (AdoR), Non-selective Binding (AID 2283244)
# Sequence of Adenosine receptor A1 (Bos taurus) (P28190 whole entry, looked up): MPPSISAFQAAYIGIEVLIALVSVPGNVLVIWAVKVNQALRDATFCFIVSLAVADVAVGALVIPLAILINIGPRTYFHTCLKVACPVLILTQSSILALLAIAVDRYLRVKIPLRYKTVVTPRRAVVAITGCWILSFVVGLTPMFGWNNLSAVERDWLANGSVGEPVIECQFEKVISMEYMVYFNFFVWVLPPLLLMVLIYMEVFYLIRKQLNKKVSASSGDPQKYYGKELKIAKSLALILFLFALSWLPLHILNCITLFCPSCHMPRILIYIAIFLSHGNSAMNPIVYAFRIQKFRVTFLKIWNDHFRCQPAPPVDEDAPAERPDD
# Outline: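 Bovine striatal membranes, radioligand displacement binding, 1 h after dosing, filter-based scintillation counting. Screened in duplicate at 25 uM, then concentration-response up to 50 uM; loss of specific binding relative to DMSO.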
# [12] = system: guinea pig Leukotriene B4 Receptor (LTB4), gene 100379538; assay: NVS_GPCR_gLTB4: NovaScreen (NVS) G Protein-Coupled Receptor Assay for guinea pig Leukotriene B4 Receptor (LTB4) (AID 2283247)
# Outline: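 Radioligand displacement on guinea pig spleen membranes, filter-based scintillation counting 2 h after dosing. Primary duplicate single point at 25 uM; hits over threshold (e.g. 30% inhibition) run in concentration-response up to 50 uM, DMSO baseline.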
# [13] = target: human Serotonin, 5-Hydroxytryptamine Receptor 6 (5HT6), HTR6 (gene 3362) (UniProt P50406); assay: NVS_GPCR_h5HT6: NovaScreen (NVS) G Protein-Coupled Receptor Assay for human Serotonin, 5-Hydroxytryptamine Receptor 6 (5HT6) (AID 2283253)
# Sequence of human Serotonin, 5-Hydroxytryptamine Receptor 6 (5HT6), HTR6 (gene 3362) (P50406 whole entry, looked up): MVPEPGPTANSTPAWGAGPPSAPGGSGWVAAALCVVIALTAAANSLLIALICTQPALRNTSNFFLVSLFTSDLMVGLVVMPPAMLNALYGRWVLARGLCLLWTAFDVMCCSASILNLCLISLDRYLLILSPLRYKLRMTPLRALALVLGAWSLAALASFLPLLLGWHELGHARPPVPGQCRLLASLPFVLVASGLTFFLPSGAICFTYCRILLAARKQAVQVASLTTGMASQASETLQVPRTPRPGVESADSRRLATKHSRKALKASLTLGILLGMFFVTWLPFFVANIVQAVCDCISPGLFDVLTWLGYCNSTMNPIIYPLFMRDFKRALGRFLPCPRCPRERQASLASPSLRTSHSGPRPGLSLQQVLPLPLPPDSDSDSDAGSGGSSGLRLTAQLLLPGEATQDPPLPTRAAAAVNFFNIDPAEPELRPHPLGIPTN
# Outline: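 Radioligand binding to 5HT6 in HEK293-derived membranes, cell-free, 1 h after dosing; bound ligand measured by filter-based scintillation counting. Primary screen in duplicate at 25 uM; actives retested in concentration series.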
# [14] = target: human Adrenergic, Alpha 2c Receptor (Adra2C), ADRA2C (gene 152) (UniProt P18825); assay: NVS_GPCR_hAdra2C: NovaScreen (NVS) G Protein-Coupled Receptor Assay for human Adrenergic, Alpha 2c Receptor (Adra2C) (AID 2283259)
# Sequence of human Adrenergic, Alpha 2c Receptor (Adra2C), ADRA2C (gene 152) (P18825 whole entry, looked up): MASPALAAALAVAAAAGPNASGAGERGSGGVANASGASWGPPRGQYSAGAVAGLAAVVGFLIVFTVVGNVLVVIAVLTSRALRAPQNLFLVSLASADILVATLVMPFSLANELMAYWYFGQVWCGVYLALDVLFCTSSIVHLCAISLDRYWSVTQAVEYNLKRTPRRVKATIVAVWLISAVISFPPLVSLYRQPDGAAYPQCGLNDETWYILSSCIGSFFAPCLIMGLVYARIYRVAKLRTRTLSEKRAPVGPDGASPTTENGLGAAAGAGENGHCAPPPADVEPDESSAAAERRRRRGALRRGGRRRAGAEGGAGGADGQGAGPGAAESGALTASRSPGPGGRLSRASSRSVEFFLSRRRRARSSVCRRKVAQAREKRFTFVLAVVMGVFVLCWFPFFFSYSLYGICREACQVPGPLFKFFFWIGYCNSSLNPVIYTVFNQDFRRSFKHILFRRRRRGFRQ
# Outline: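 Radioligand binding on Sf9-expressed receptor membranes, 1 h after chemical dosing, filter-based scintillation read-out. Loss of binding fitted positively versus DMSO; primary duplicate screen at 25 uM, actives retested in concentration series.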
# [15] = target: human Adenosine A1 Receptor (AdoRA1), ADORA1 (gene 134) (UniProt P30542); assay: NVS_GPCR_hAdoRA1: NovaScreen (NVS) G Protein-Coupled Receptor Assay for human Adenosine A1 Receptor (AdoRA1) (AID 2283254)
# Sequence of human Adenosine A1 Receptor (AdoRA1), ADORA1 (gene 134) (P30542 whole entry, looked up): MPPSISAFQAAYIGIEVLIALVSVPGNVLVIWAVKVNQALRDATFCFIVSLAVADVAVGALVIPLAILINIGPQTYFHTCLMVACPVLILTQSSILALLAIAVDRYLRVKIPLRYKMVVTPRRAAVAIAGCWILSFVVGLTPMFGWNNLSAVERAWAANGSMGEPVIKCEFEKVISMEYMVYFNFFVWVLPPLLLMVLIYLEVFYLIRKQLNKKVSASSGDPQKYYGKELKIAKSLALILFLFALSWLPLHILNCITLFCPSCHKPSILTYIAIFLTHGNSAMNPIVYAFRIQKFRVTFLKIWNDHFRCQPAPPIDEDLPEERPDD
# Outline: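 Hum. cortical membranes + radioligand, cmpd 1 h; filtration, scintillation count. Readout = decrease vs DMSO. Primary 25 uM dup; hits → conc. series.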
# [16] = target: human Adenosine A2a Receptor (AdoRA2a), ADORA2A (gene 135) (UniProt P29274); assay: NVS_GPCR_hAdoRA2a: NovaScreen (NVS) G Protein-Coupled Receptor Assay for human Adenosine A2a Receptor (AdoRA2a) (AID 2283256)
# Sequence of human Adenosine A2a Receptor (AdoRA2a), ADORA2A (gene 135) (P29274 whole entry, looked up): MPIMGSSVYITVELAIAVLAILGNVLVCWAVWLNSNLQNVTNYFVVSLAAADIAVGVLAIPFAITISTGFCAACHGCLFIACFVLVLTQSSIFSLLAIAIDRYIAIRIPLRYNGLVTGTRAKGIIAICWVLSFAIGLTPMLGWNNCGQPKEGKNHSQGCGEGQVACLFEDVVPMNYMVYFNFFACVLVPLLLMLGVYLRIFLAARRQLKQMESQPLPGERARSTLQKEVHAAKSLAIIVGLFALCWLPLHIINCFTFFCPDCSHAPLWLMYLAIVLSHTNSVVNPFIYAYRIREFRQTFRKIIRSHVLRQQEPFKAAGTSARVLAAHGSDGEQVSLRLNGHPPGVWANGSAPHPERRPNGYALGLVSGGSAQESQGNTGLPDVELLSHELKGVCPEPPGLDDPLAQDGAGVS
# Outline: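 Cell-free radioligand binding on membranes from HEK293 expressing the receptor; competitive displacement read 1.5 h after dosing by filter-based scintillation counting. Primary screen in duplicate at 25 uM; actives followed in concentration series, with DMSO as baseline.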
# [17] = target: Type-1 angiotensin II receptor (Homo sapiens) (UniProt P30556); assay: NVS_GPCR_hAT1: NovaScreen (NVS) G Protein-Coupled Receptor Assay for human Angiotensin II receptor type 1 (AT1) (AID 2283263)
# Sequence of Type-1 angiotensin II receptor (Homo sapiens) (P30556 whole entry, looked up): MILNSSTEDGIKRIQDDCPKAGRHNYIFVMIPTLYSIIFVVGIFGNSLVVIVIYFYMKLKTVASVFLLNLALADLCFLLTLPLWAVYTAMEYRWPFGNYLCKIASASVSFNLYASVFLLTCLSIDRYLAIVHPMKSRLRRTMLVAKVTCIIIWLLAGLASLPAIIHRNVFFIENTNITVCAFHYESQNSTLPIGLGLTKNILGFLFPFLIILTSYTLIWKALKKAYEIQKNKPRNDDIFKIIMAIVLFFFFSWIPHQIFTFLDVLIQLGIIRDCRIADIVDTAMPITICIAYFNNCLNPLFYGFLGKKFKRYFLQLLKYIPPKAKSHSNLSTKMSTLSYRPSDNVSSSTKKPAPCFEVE
# Outline: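 Membranes from KAN-TS cells; radioligand competitive displacement, 3 h, filtration and scintillation counting. Single-point duplicate screen at 25 uM, then concentration-response up to 50 uM for hits; loss of signal fitted versus DMSO.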
smiles,measurement,setting,value
O=C(N[C@@H](c1ccccc1)[C@@H]1CCCCN1)c1cccc(C(F)(F)F)c1Cl,AC50,[1],25 µM (active)
same,AC50,[2],25 µM (active)
same,outcome,[3],inactive
same,AC50,[4],8.16 µM (active)
same,outcome,[5],inactive
CN(C)CCCN1c2ccccc2Sc2ccc(Cl)cc21,outcome,[6],inactive
same,AC50,[3],1.66 µM (active)
same,AC50,[7],1.35 µM (active)
same,AC50,[8],1.43 µM (active)
same,AC50,[9],25 µM (active)
same,AC50,[10],17.1 µM (active)
same,AC50,[5],25 µM (active)
O=C(O)CN(CC(=O)O)CC(=O)O,outcome,[11],inactive
NC=O,outcome,[12],inactive
COc1ccc(OC(F)(F)F)cc1CN[C@H]1CCCN[C@H]1c1ccccc1,AC50,[1],8.68 µM (active)
same,AC50,[6],7.82 µM (active)
same,AC50,[3],25 µM (active)
same,outcome,[7],inactive
same,AC50,[13],9.71 µM (active)
same,AC50,[8],13.4 µM (active)
same,AC50,[14],10.6 µM (active)
same,AC50,[5],20.5 µM (active)
C#CC(O)C(CC)CCCC (stereo unspecified),AC50,[12],2.8 µM (active)
CC(=O)O,outcome,[2],inactive
Nc1nc(Cl)nc2c1ncn2[C@H]1C[C@H](O)[C@@H](CO)O1,AC50,[11],10.6 µM (active)
same,AC50,[15],8.99 µM (active)
same,AC50,[16],13.1 µM (active)
CC(C)(O)c1ccc(CNC(=O)c2cccnc2Oc2ccc(F)cc2)cc1,AC50,[12],4.68 µM (active)
same,outcome,[2],inactive
Cc1cc(SC2=C(O)C[C@@](CCc3ccc(N)cc3)(C(C)C)OC2=O)c(C(C)(C)C)cc1CO,outcome,[11],inactive
CC1(C)C(=O)NC(=O)N1CO,outcome,[13],inactive
CSc1ccc(Oc2ccc(S(N)(=O)=O)cc2CN(C)C)cc1C,AC50,[13],2.79 µM (active)
same,AC50,[8],0.263 µM (active)
same,AC50,[14],5.83 µM (active)
CCC(C)N(C)C(=O)c1cc2ccccc2c(-c2ccccc2Cl)n1 (stereo unspecified),AC50,[16],7.37 µM (active)
same,AC50,[17],15.9 µM (active)
Cc1cc(Cc2ccc(N)c(C)c2)ccc1N,outcome,[16],inactive
CCc1nc(N)nc(N)c1-c1ccc(Cl)cc1,AC50,[8],4.81 µM (active)
same,outcome,[10],inactive
O=C(O)c1[nH]n(-c2ccc(S(=O)(=O)O)cc2)c(=O)c1N=Nc1ccc(S(=O)(=O)O)cc1,outcome,[14],inactive
COC(=O)[C@H]1[C@H]2C[C@@H]3c4[nH]c5cc(OC)ccc5c4CCN3C[C@H]2C[C@@H](OC(=O)c2cc(OC)c(OC)c(OC)c2)[C@@H]1OC,AC50,[10],12.1 µM (active)
